# From PMC4552634, “A New Set of Chemical Starting Points with Plasmodium falciparum Transmission-Blocking Potential for Antimalarial Drug Discovery” (PLoS ONE, 2015)
# About 3,200 (25%) of roughly 13,000 compounds showed an effect of 50% or more. Some of the results follow.
# Tested on: P. falciparum stage V gametocytes
# Set-up: BacTiter-Glo ATP luminescence viability of purified stage V gametocytes in 384-well plates, per cent inhibition versus DMSO
# Conditions: 48 h, 5 µM; inhibitor
row,Compound,% Inhibition [%]
1,O=C(CNC(=O)c1ccc(O)cc1)Nc1cccc(-c2cccc(-c3nc4ccc(C(F)(F)F)cc4[nH]3)c2)c1 [TCMDC-136816],11.2
2,COc1cccc2sc(Nc3nc(-c4ccccn4)cs3)nc12 [TCMDC-125543],33.34
3,CCCc1cc(=O)[nH]c(-n2nc(C)cc2NC(=O)C(CC)c2ccccc2)n1 (stereo not drawn) [TCMDC-124941],11.79
4,Cc1cc(OCCCN2CCC(NC(=O)c3ccc(Br)cc3)C2)c2ccccc2n1 (stereo not drawn) [TCMDC-136284],3.225
5,Cc1cccc2[nH]c(-c3cccc(-c4cccc(NC(=O)CN5CCN(C)CC5)c4)c3)nc12 [TCMDC-136982],18.86
6,C=CCn1c(Sc2ccc(C#N)c([N+](=O)[O-])c2)nnc1-c1ccc(OC)cc1 [TCMDC-135605],28.83
7,CCc1cc(COc2ccc(CNCCC(C)C)cc2I)c(OCc2ccccc2)c(COc2ccc(CNCCC(C)C)cc2I)c1 [TCMDC-137255],104.7
8,Cc1cc(NCCC(=O)Nc2ccccc2)nc(NCCc2cccs2)n1 [TCMDC-134872],26.35
9,CCc1cn2c3c(cc(C(=O)N[C@@H](Cc4ccccc4)[C@H](O)CNC(C)C)cc13)N(C)S(=O)(=O)C2 [TCMDC-135401],-18.09
10,CCOc1ccc(N2CCN(CCCCNC(=O)c3ccc(NC(=O)c4ccc(Cl)cc4)cc3)CC2)c(OCC)c1 [TCMDC-138243],4.088
11,CN1CCCC1CCNCc1cccc(-c2cnc(N3CCCC(C)(C)C3)nc2)c1 (stereo not drawn) [TCMDC-133144],90.28
12,CC(C)c1cc2c(ccc3nc(N)nc(N)c32)o1 [TCMDC-131930],25.15
13,N#Cc1c(N2CCCCCC2)nc(N)c2c(N)nc3c(c12)CC(=O)N3c1ccc(F)cc1 [TCMDC-123902],44.67
14,CCc1cn2c3c(cc(C(=O)N[C@@H](Cc4ccccc4)[C@H](O)CNCc4ccccc4)cc13)N(C)S(=O)(=O)CC2 [TCMDC-135883],74.56
15,COc1ccc(-c2nc(NC(=O)CS(=O)(=O)c3ccc(C)cc3)sc2C)cc1 [TCMDC-124318],31.51
16,c1ccn2c(Sc3ncnc4sccc34)ncc2c1 [TCMDC-124602],29.96
17,CC(CCCCC(=O)Nc1ccc(CC(C)NCCc2cccc(Cl)c2)cc1)NCCc1cccc(Cl)c1 (stereo not drawn) [TCMDC-139799],105.4
18,Cc1ccc(C2(CN3CCC(NC(=O)c4ccn[nH]4)CC3)CCCCC2)cc1 [TCMDC-124839],64.93
